Test results as given in the supplement of paper PMC6555819.

What was measured:
Assay in all cases: PBM binding z-score (relative to random genomic background probes); higher = stronger binding; sequences stand for … in GC…GCGATTGACAGCGTAGAATGAAGG
[1] = tested on: RARb homodimer (NR concentration 270 nM)
How it was run: (§1)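 Antibodies against each partner of ligand-free nuclear receptor dimers (one per run) detected binding on custom Agilent 4×180K protein-binding microarrays after 1 h incubation. The double-stranded probes had 34-nt variable regions carrying direct-repeat seeds, single-nucleotide variants, half-site ablations and random human genomic background sequences. Binding z-scores, from regression-normalized fluorescence, use the random background probes as reference.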

[2] = tested on: RARg:RXRa (NR concentration 270 nM, RXRa partner concentration 90 nM)
How it was run: as §1

[3] = tested on: RARg homodimer (NR concentration 270 nM)
How it was run: as §1

[4] = tested on: RXRa DBDmut IVT, anti-RXR (DBD mutation: RXRa K156A/R161A, NR concentration 90 nM)
How it was run: as §1

[5] = tested on: RXRa homodimer (NR concentration 180 nM)
How it was run: as §1

[6] = tested on: THRa:RXRa (NR concentration 90 nM, RXRa partner concentration 90 nM)
How it was run: as §1

[7] = tested on: THRa homodimer (NR concentration 90 nM)
How it was run: as §1

[8] = tested on: VDR:RXRa (NR concentration 270 nM, RXRa partner concentration 90 nM)
How it was run: as §1

[9] = tested on: VDR homodimer (NR concentration 270 nM)
How it was run: as §1

Sequence | PBM binding z-score [1] | PBM binding z-score [2] | PBM binding z-score [3] | PBM binding z-score [4] | PBM binding z-score [5] | PBM binding z-score [6] | PBM binding z-score [7] | PBM binding z-score [8] | PBM binding z-score [9]
ATATGTAGGTTACATCCGGGTCATTTAGGCTATG | 2.76 | 3.59 | 1.81 | 1.21 | 3 | 3.7 | 2.55 | 3.9 | 2.98
AGTCAAAGTTCTCTAGGTAACGTAAGATTCAGCT | 0.137 | 0.139 | 0.523 | 0.597 | 0.0862 | 0.903 | 0.459 | -0.0211 | 0.273
AGAATGAGGTTACCAAAGATCAGGTAAACGCTTG | 0.973 | 2.09 | 1.47 | 0.793 | 2.75 | 2.98 | 1.22 | 1.44 | 0.168
TCTTGCAGATCAGCAGGTTAAGAAAGCTGGCCAA | -0.126 | -0.0186 | -0.618 | -0.0927 | 0.33 | 0.0241 | -0.879 | -0.0921 | -0.987
TCATATAGGTAAATGCTAGGTGAAGGTCCGATCT | 0.576 | 0.474 | 0.349 | 1.34 | 0.65 | 1.43 | 0.583 | 0.873 | 0.324
ATATGCAGGTTACATCCGGGTCATTCAGGCTATG | 2.86 | 4.04 | 2.1 | 0.784 | 3.53 | 3.97 | 2.19 | 4.47 | 2.77
GCATATAGGTAATACAAGGTGAAAGTCCGATTGT | 1.03 | 0.625 | 0.545 | 0.387 | 0.694 | 4.31 | 1.08 | 0.299 | 0.356
TCATATAGGTCATACAGGTGAAAGTCGGCATCTA | 3.8 | 5.21 | 5.03 | 2.68 | 5.27 | 3.42 | 0.973 | 5.01 | 1.81
CCTATTAGTTGCCCATAAGGGCAACCGAAGCTCG | 1.75 | 0.539 | 0.688 | 0.215 | 0.507 | 1.65 | 1.67 | 0.653 | 0.922
GCTCGGAGGAGAAGGTCAGAGCTTTGTCCGTAGA | 2.4 | 2.15 | 2.28 | -0.281 | 2.08 | 1.15 | -0.793 | 0.324 | -0.592
CTCGAAAGGTCGTGCTCAGGTGAATATACCAAAC | 3.06 | 5.46 | 4.17 | 2.45 | 5.01 | 4.38 | 1.6 | 3.77 | 1.27
CCTAGCAGGCCAATCTGGGTCACGCAAGGCTTGA | 2.43 | 1.86 | 1.9 | -0.504 | 1.69 | 3.99 | 0.767 |  | -0.0889
ATATGTAGGTTACATTCGGGTCATTCAGGCTATG | 2.86 | 3.72 | 2.05 | 1.74 | 3.03 | 3.99 | 3.23 | 4.24 | 3.31
AGAACGAGGGCACGCTGAGTTAATAGCAGAGTAG | 0.988 | 2.08 | 2.41 | 1.8 | 1.44 | 2.05 | 0.0156 | 1.69 | 1.08
CCAGACTGGTGAAAGGTAACTCAGTCTGGTACGC | 0.104 | 0.0585 | -0.236 | -0.492 | 0.524 | 0.18 | -0.494 |  | -0.181
ATATGTAGTTTAAGGGTCATTCAGGTTGGTTCGC | 3.9 | 3.91 | 2.88 | 2.39 | 4.82 | 3.37 | 1.71 |  | 4.96
